Screening data from PubChem BioAssay.
In the library only some 1.1% were active in any assay of this set; here they are far more common.
RXFP1 agonist: RXFP1 (human) receptor agonism | Q9HBX9 | HEK293T-RXFP1 cAMP TR-FRET, 30 min; response scale: percent of porcine relaxin response, buffer zero | Potency, µM (titrated, usually from 57.5 µM), for the others: at the top dose activation, actives largely listed as activators | 370,000 compounds, 0.3% hits | AID 2676; also: potency is read from the fitted curve at half-maximal effect; % is scaled to controls: 0 for no effect and ±100 for the full control effect; nearly all actives have a fitted effect of over 60% in size
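HEK293 cells stably expressing RXFP1, treated 30 min at 37C with compounds plus PDE4 inhibitor Ro 20174; cAMP measured by HTRF TR-FRET. Normalized to buffer and 29 nM porcine relaxin; EC50 by Hill fit.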
a7 integrin act: activators of alpha7 integrin expression for muscular dystrophy; 350,000 compounds, 0.064% hits; alpha7betagal myoblasts, beta-gal FDG fluorescence, 48 h; Potency, µM (series often up to 38.3 µM), for the others: at the highest dose activation, actives largely listed as activators;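 also: potency is read from the fitted curve at half-maximal effect; 100% = response of the positive control SU9516; nearly all actives have a fitted effect of over 60% in size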
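alpha7betagal+/- myoblasts (passage 13, 250/well) treated 48 h at 37C with compounds at 1:260 dilution of DMSO stock. Lysed, then beta-galactosidase activity read as FDG fluorescence (ex 480/em 540) after 30 min, with pre-read for autofluorescence.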
RXFP1 antagonist: blocks the human relaxin receptor RXFP1 | Q9HBX9 | HEK293-RXFP1, relaxin-stimulated cAMP HTRF, 30 min; stronger effect = lower value | activity change, negative = inhibition, % at 57.5 µM | 350,000 compounds, 0.59% hits | AID 1259400;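 active = activity change of -60% or lower, but not beyond a set lower limit; inconclusive = change between -60% and -40%, or beyond the set limit; inactive = change above -40%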; also: % is scaled to controls: 0 for no effect and ±100 for the full control effect
gsp antagonist: antagonists of gsp mutant (McCune-Albright syndrome); gsp-mutant cells, cAMP HTRF, 30 min; Potency, µM (top dose mostly 76.9 µM), for inactives: top-dose activity change, negative = inhibition, actives largely listed as inhibitors; 340,000 compounds, 0.4% hits; calls by dose curve; cell line not stated here;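 also: intracellular cAMP measured with PDE inhibitor Ro 20-1724 present during compound exposure; potency is read from the fitted curve at half-maximal effect; % is scaled to controls: 0 for no effect and ±100 for the full control effect; nearly all actives have a fitted effect of over 65% in size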
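HTRF cAMP measurement after 30 min RT detection following 30 min, 37C compound treatment alongside […] (added as 300 uM solution) in G418-selected cells seeded at 2000/well and grown 16–24 h.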
gsp agonist: gsp mutant agonism; gsp mutant cells, cAMP HTRF, 30 min; Potency, µM (titrated, usually from 76.9 µM), for inactives: at the top dose activation (cAMP increase), actives largely listed as activators; 340,000 compounds, 0.13% hits; AID 624287; active = well fitted activation curve with a large enough effect; inconclusive = small, poorly fitted or top-dose-only effect, or another doubt; inactive = no such curve, though single readings can be large or run the other way; cell line not stated here;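 also: phosphodiesterase inhibitor Ro 20-1724 added with compounds to block cAMP breakdown; potency is read from the fitted curve at half-maximal effect; nearly all actives have a fitted effect of over 60% in size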
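Cells in DMEM/10% FBS with G418 were pretreated with compounds in DMSO plus […] (300 uM stock) for 30 min at 37C. cAMP was measured by HTRF (cAMP-d2 plus anti-cAMP antibody-K) after 30 min at room temperature.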
ASM inhibitor: human S-ASM enzyme inhibition. Potency, µM (doses to about 57.5 µM), without a hit: at the highest dose activity change, negative = inhibition, actives largely listed as inhibitors. P17405. 340,000 compounds, 0.006% hits. placental ASM, HMU-PC fluorogenic substrate, 60 min. AID 504937; also: potency is read from the fitted curve at half-maximal effect
Target sequence (P17405 47-631 limits assumed): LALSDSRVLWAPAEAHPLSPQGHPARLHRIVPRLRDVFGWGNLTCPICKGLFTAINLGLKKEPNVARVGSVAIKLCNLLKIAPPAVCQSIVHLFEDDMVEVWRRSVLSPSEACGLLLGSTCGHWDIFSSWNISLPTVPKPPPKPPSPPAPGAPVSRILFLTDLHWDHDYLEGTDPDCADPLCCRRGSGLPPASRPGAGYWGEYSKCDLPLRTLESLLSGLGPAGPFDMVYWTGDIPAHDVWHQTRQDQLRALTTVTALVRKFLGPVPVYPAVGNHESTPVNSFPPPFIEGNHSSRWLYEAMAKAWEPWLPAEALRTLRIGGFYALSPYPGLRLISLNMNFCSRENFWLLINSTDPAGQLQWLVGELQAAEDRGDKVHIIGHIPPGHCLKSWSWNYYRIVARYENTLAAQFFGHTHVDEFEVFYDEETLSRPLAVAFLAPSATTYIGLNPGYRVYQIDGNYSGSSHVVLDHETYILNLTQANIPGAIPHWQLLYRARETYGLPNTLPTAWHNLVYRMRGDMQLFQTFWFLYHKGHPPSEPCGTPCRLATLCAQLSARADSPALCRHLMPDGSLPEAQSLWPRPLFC
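Human placenta-derived ASM preincubated with compound 10 min at room temperature, then reacted with 9 uM (final) fluorogenic HMU-PC substrate for 60 min at 37 C. Stop solution raises pH to 10; fluorescence read at Ex 386/Em 447 nm.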
* hit, by the source's call; ? = inconclusive; . = no result given; [ ] = remark or other dose. Unless noted, calls follow the shape of the dose curve; as a rule, active = well fitted curve in the direction sought with a large enough effect; inconclusive = small, poorly fitted or top-dose-only effect, or another doubt; inactive = no such curve, though single readings can be large; an effect the other way counts as inactive or inconclusive.

SMILES	RXFP1 agonist	a7 integrin act	RXFP1 antagonist	gsp antagonist	gsp agonist	ASM inhibitor
COc1cc(/C=N/NC(=O)c2ccncc2)ccc1OC(=O)c1cccc(Br)c1	-2.5%	13.8%	-72.5*	-25.5%	-0.9%	-20.0%
N#CCN(CC#N)C(=O)C1c2ccccc2Oc2ccccc21	0.1%	-1.5%	-7.7	10.0%	4.6%	-0.6%
Cn1c(=O)c([N+](=O)[O-])c(Cl)c2ccccc21	2.3%	-64.6%	-79.7*	28.2µM*	-2.4%[15.4 µM]	4.3%
COc1ccc(-c2ocnc2C(=O)N2CCN(C(=O)C(c3ccccc3)c3ccccc3)CC2)cc1	4.1%	6.9%	-4.6	25.1µM*	-7.6%[15.4 µM]	-0.7%
CCOC(=O)c1c(NC(=S)N2CCCCC2)sc2c1CCN(C(=O)OCC)C2	7.5%	0.0%	-16.2	?	6.1%[15.4 µM]	-10.4%
Cc1cc(C)c(OCCNCc2ccccc2)c(C)c1	0.0%	-36.9%	-16.5	9.7%	7.1%[15.4 µM]	1.1%
CC(OC(=O)CN(C)S(=O)(=O)c1ccc(Cl)cc1)C(=O)Nc1ncc(Cl)cc1Cl (centres undefined)	-1.2%	-9.0%	12.6	-21.9%	-1.1%	0.1%
Cc1ccc2ccc3ccc(C)nc3c2n1	-0.2%	.	.	-6.5%	.	-1.7%
O=C(NC1CCCC1)c1ccccc1OCc1ccccc1	-1.6%	-6.5%	-81.8*	-13.8%	0.3%[15.4 µM]	-1.1%
O=C(COC(=O)/C=C/c1ccc(Cl)cc1)NC(=O)NCc1ccccc1	1.2%	16.9%	-61.4*	6.8%	-3.7%[15.4 µM]	-2.1%
CC(C)N1CCc2c(sc(NC(=O)c3ccc4ccccc4c3)c2C(N)=O)C1	-2.6%	-63.8%	-73.8*	0.0%	27.9%	12.3%
Cn1nnnc1SCCCNCc1cc(Br)ccc1OCc1ccccc1	3.6%	.	-5.5	.	.	.
OCCn1c(-c2ccc3c(c2)OCO3)csc1=Nc1ccccc1	-0.9%	0.0%	-19.7	28.2µM*	-22.6%	4.0%
O=C1C2CC=CCC2C(=O)N1c1ccc(NCCc2ccc(O)cc2)c([N+](=O)[O-])c1 (centres undefined)	-0.5%	-36.5%	-5.6	31.6µM*	9.9%[15.4 µM]	-29.6%
CCCCOC(=O)c1ccc(NC(=O)c2cc3c(=O)n4cccc(C)c4nc3n2C)cc1	-2.0%	.	-11.0	.	.	.
O=C(COC(=O)/C=C/c1ccccc1)NCc1ccc(Cl)cc1	0.1%	-22.0%	-7.5	9.6%	0.0%	0.2%
CN(C(=O)c1ccc2c(c1)OCCO2)c1c(N)n(Cc2ccccc2)c(=O)[nH]c1=O	0.7%	14.9%	-8.2	2.3%	-0.4%[15.4 µM]	2.0%
Nc1c(C(=O)NCC2CCCO2)sc2nc3c(c(-c4ccco4)c12)CC/C3=C\c1ccco1 (centres undefined)	1.4%	-6.9%	-102.4*	-7.8%	7.3%	-9.3%
COc1cc(OC)c(NC(=O)c2ccccc2F)cc1Cl	1.7%	10.9%	-1.5	-5.8%	?	39.8%
COc1ccc(CN2CCNC(=O)C2CC(=O)NCCc2c[nH]c3ccccc23)c(OC)c1 (centres undefined)	4.4%	10µM*	-7.2	11.7%	-1.2%[15.4 µM]	6.1%
COc1ccc(C(=O)N(C)CC2CCN(CCc3cccc(C(F)(F)F)c3)CC2)cc1C	2.7%	-55.2%	-4.0	-3.1%	-18.7%	0.6%
COc1cccc(C(=O)N2c3nc(-c4ccco4)nn3C3(CCCCC3)[C@@H]3CCCC[C@@H]32)c1	4.1%	.	-64.8*	.	.	.
N#Cc1c(-c2ccccc2)nc(SCC(=O)Nc2ccccc2)[nH]c1=O	26.3%	22.4%	6.7	13.8%	?	3.4%
CN(C)S(=O)(=O)c1ccc(-c2csc(N/N=C/c3ccc(O)cc3)n2)cc1	-0.7%	-62.7%	?	31.6µM*	7.0%[15.4 µM]	-22.0%
O=C1/C(=C/c2ccncc2)SC(=S)N1Cc1ccccc1	-1.4%	0.0%	-98.8*	-14.8%	5.6%[15.4 µM]	-20.3%
SMILES	RXFP1 agonist	a7 integrin act	RXFP1 antagonist	gsp antagonist	gsp agonist	ASM inhibitor
Cc1ccc(NCc2nc3ccccc3n2C)cc1	0.7%	11.9%	-5.4	5.0%	-30.0%	-3.5%
CC(C)N1CCc2c(sc(NC(=O)c3ccc(C(=O)c4ccccc4)cc3)c2C(N)=O)C1	-0.1%	-54.2%	-14.7	-9.5%	-2.8%[15.4 µM]	-7.7%
Cc1sc(N/N=C/c2ccco2)nc1-c1ccccc1	-0.4%	-18.8%	-89.0*	-11.2%	-1.5%	-0.4%
COc1ccc(NC(=O)Cn2c(=O)n(-c3ccc(OC)cc3)c(=O)c3ccc(C(=O)NCc4ccc(C)cc4)cc32)cc1	13.4%	.	.	.	.	.
CC(=O)c1ccc(N(C(=O)CNC(=O)c2ccco2)C(C(=O)NC2CCCC2)c2ccc(C)o2)cc1 (centres undefined)	-0.3%	10µM*	5.4	-11.8%	12.8%[15.4 µM]	-0.4%
CC(C)(C)c1ccc(C(=O)Nc2onc3c2CCCC3)cc1	-1.4%	.	-60.4*	.	.	.
Cc1ccc(CC(=O)Nc2ccc(S(=O)(=O)Nc3nccc(C)n3)cc2)cc1	2.0%	0.7%	-1.3	8.91µM*	-15.4%	7.1%
CC1=NN(c2cccc(C(=O)O)c2)C(=O)/C1=C\C=C/c1ccccc1	1.1%	-4.5%	-74.6*	28.2µM*	-7.2%[15.4 µM]	-1.0%
Cc1ccccc1C(=O)Nc1scc(-c2ccc(Br)cc2)c1C(=O)O	.	2.82µM*	-0.3	39.8µM*	5.6%[15.4 µM]	-1.0%
CC(C)(C)NCC(O)COc1ccccc1OCC1CCCO1 (centres undefined)	.	.	-7.5	.	.	.
O=C(Nc1ccccn1)c1ccc([N+](=O)[O-])o1	3.0%	-51.9%	13.8	4.4%	?	23.2%
COc1cccc(NC(=O)CSc2nnc(Cc3cccs3)n2-c2ccc(C)cc2)c1	2.1%	-29.9%[7.66 µM]	-1.6	?	-2.0%	-13.6%
